Results reported in PubChem BioAssay (NCI).
About 83,000 compounds went through this panel and 20% of them were active in at least one assay; those are over-represented in the sample as a whole.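 Cells were grown in 96-well plates and exposed to the test compound at a single concentration for 48 hours; results are reported as percent growth, with values below 10 considered active.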 Unmarked numbers belong to inactive results. Activity calls are given as the source filed them.

Columns and labels:
Experiment in all cases: NCI-60 one-dose screen, 48 h (100 = growth as untreated, 0 = no growth, -100 = all killed)
Settings in all cases: 10 µM unless noted
NCI-H23 lung = tested on: NCI-H23 lung
NCI-H226 lung = tested on: NCI-H226 lung
NCI-H322M lung = tested on: NCI-H322M lung
HOP-62 NSCLC = tested on: HOP-62 NSCLC
NCI-H460 lung = tested on: NCI-H460 lung
HOP-92 NSCLC = tested on: HOP-92 NSCLC
NCI-H522 lung = tested on: NCI-H522 lung
A549/ATCC NSCLC = tested on: A549/ATCC NSCLC
786-0 renal = tested on: 786-0 renal
COLO 205 colon = tested on: COLO 205 colon

SMILES | growth (NCI-H23 lung) | growth (NCI-H226 lung) | growth (NCI-H322M lung) [%] | growth (HOP-62 NSCLC) [%] | growth (NCI-H460 lung) | growth (HOP-92 NSCLC) | growth (NCI-H522 lung) | growth (A549/ATCC NSCLC) | growth (786-0 renal) | growth (COLO 205 colon)
COC(=O)c1ccc(NC(N)=NCCC(C)(C)c2ccc(C(F)(F)F)cc2)nc1 | 17.5% | 37.4% | 74.5 | 63.7 | 31.6% | 39% | 39% | 54.2% | 56.9% | -71.2% (active)
O=C1Cc2c([nH]c3ccc([N+](=O)[O-])cc23)-c2ccccc2N1 | 2.05% (active) | 27.1% | 18.3 | 17.8 | 6.76% (active) | -17.1% (active) | 0.987% (active) | 18.5% | 7.56% (active) | -58.1% (active)
COc1ccc(/C(=C\c2cc(OC)c(OC)c(OC)c2)C(=O)N2CCN(c3ccccc3)CC2)cc1O | 99.2% | 98.8% | 100 | 99 | 106% | 85.9% | 84.4% | 90% | 103% | 111%
NNC(=O)Cc1ccccc1 | 93.2% | 78.2% | 74.2 | 92.2 | 94.7% | -17.8% (active) | 77.6% | 86.3% | 92.1% | 112%
Cc1ccc(NC(=O)c2nc(S(C)=O)oc2-c2ccc(F)cc2)cc1Nc1nccc(-c2cccnc2)n1 (stereo not given) | 50% | 51.7% | 103 | 58.2 | 61.5% | 96.2% | 7.97% (active) | 95.4% | 54.6% | 54%
O=C(OCc1ccc2c(Br)cc(Br)c(O)c2n1)c1cc2ccccc2[nH]1 | -27.4% (active) | -66.5% (active) | 51.6 | 13.7 | -38.7% (active) | -66.4% (active) | -74.2% (active) | 14.5% | -78.2% (active) | -74% (active)
CCOC(=O)NNc1cccc(Cl)c1 | 93.8% | 84.7% | 104 | 103 | 103% | 87.5% | 96.6% | 107% | 112% | 123%
COc1ccc(-c2cnc3ccnn3c2-c2cc(OC)c(OC)c(OC)c2)cc1 | 42.7% | 65.5% | 55.8 | 40 | 11.1% | 103% | 10.1% | 46.8% | 40.3% | -31.2% (active)
C=CCOc1c(Br)cc(Br)cc1Br | 53.1% | 81.5% | 45 | 58.6 | 38.5% | 90.6% | 27.6% | 59.7% | 102% | 103%
Cc1ccc(N2C3c4ccccc4N(S(=O)(=O)c4ccc(C)cc4)C2c2ccccc2N3S(=O)(=O)c2ccc(C)cc2)cc1 | 99.9% | 94.3% | 106 | 107 | 99.5% | 101% | 106% | 97.1% | 112% | 115%
COC(=O)C(CCC(=O)CCl)N1C(=O)c2ccccc2C1=O (stereo not given) | 79.1% | 70.1% | 91.7 | 79.9 | 90.1% | 49.7% | -15.1% (active) | 104% | 60.3% | 87.8%
CCNS(=O)(=O)c1ccc(C)cc1 | 100% | 103% | 102 | 100 | 101% | 69.7% | 114% | 95.8% | 110% | 113%
O=C1OCC2=C1C(c1cccc(Br)c1)c1cc3c(cc1N2CCO)OCCO3 (stereo not given) | 27.5% | -4.52% (active) | 35 | 28.7 | 0.468% (active) | 25.2% | -11.5% (active) | 13.5% | 21.8% | -24.5% (active)
COCCn1c(Nc2ccc(C(=O)NO)cc2)nc2ccccc21 | 72.8% | 89.6% | 76.5 | 74.8 | 56.7% | 27.7% | 30.9% | 69.2% | 84.4% | 50.7%
CC[C@H](Nc1nc(C)nc(N)c1C#N)c1nc2cccc(NCc3ccc(C(=O)NO)cc3)c2c(=O)n1-c1ccccc1 | -17.5% (active) | -3.97% (active) | 24.5 | 10.1 | 2.36% (active) | -1.54% (active) | -36.4% (active) | -31% (active) | 5.71% (active) | 0.926% (active)
O=C(NO)c1ccc(NCc2csc3ccccc23)cc1 | 48.5% | 64.8% | 85.7 | 65.3 | 39.8% | 71.7% | 33.1% | 70.3% | 71.3% | 50.1%
COc1cc(C2C=C(C)N=C3SC=NN32)cc(OC)c1OC (stereo not given) | 100% | 108% | 112 | 102 | 108% | 91.4% | 104% | 101% | 112% | 115%
O=C(Nc1ccc(Oc2ccc(Nc3nc4ccccc4s3)cc2)cc1)Nc1ccc(Cl)c(C(F)(F)F)c1 | -20.2% (active) | 4.93% (active) | 25.7 | 17 | 1.39% (active) | -25% (active) | -36.8% (active) | 9.75% (active) | 1.24% (active) | -84% (active)
Cc1ccc2oc(=O)cc(-c3nc4ccc([N+](=O)[O-])cc4[nH]3)c2c1 | 43.9% | 66.6% | 80.5 | 72 | 47.1% | 52.7% | 36% | 35.2% | 40.6% | 67.8%
NS(=O)(=O)c1ccc(N2N=C(c3ccc(Br)cc3)CC2c2cn(-c3ccccc3)nc2-c2ccc(Cl)cc2)cc1 (stereo not given) | 88.3% | 103% | 92.5 | 98.2 | 81.6% | 157% | 89.9% | 76.8% | 97.9% | 86.3%
NC(N)=N/N=C/c1ccccc1 | 102% | 97.8% | 91.2 | 101 | 103% | 95.8% | 85.6% | 97.4% | 103% | 99.9%
COc1cc(CN2CCO[C@H](COc3cccc(F)c3)C2)ccc1Cl | 48.8% | 59.7% | 73.3 | 33.4 | 24.8% | 48.6% | 30.7% | 29.3% | 52% | 12.5%
N=c1n(Cc2ccccc2)c(N)cc(=O)n1Cc1ccccc1 | 12.7% | 5.6% (active) | 26.5 | 26.7 | -25% (active) | 99.5% | 10.1% | -47.2% (active) | 19.2% | 66.8%
Nc1nc2c(c3ncccc13)C(c1ccccc1)Cc1ncccc1-2 (stereo not given) | 83.3% | 88.4% | 102 | 72.1 | 92% | 96.1% | 42.9% | 72.3% | 104% | 87.8%
CC(=O)c1ccc(Nc2nc(Cl)nc(Oc3c(Cl)cccc3Cl)n2)cc1 | 92.3% | 74.9% | 104 | 101 | 79.9% | 81.2% | 64.4% | 83.8% | 100% | 99.7%
Nc1cccc(S(=O)(=O)c2cccc(N)c2)c1 | 111% | 107% | 124 | 111 | 120% | 97% | 111% | 111% | 108% | 117%
Cc1nn(-c2ccc(Cl)cc2)c(=O)n1CCN1CCOCC1 | 64.5% | 79.4% | 92.3 | 33.8 | 41.7% | 30.1% | 69% | 56.4% | 59.4% | 107%
CCCCCCCCCCCCCCC(C(=O)OCC)C(=O)OCC | 105% | 93.3% | 104 | 105 | 109% | 105% | 92.6% | 109% | 115% | 115%
